Consider 98 compounds from PubChem BioAssay AID588689 (Southern Research Specialized Biocontainment Screening …, 2011).

This experiment addresses Genome polyprotein (Dengue virus type 2 (strain 16681-PDK53)) (UniProt P29991). Briefly: Dengue-2 NS5 methyltransferase inhibitors, primary screen, biochemical, confirmation dose response (AID 588689). The settings on record: Dengue-2 NS5 methyltransferase capping enzyme assay, at 25 µM, stronger effect = higher value.
Setting [1] is: measured here: pilot screen replicate inhibition.

Each structure is given as a SMILES string. The campaign covered roughly 340,000 compounds. About 1,000 (0.29%) were called active. Rule as the data show it: inconclusive = inhibition above about 29% without an active follow-up result; inactive = below that. The list is a sample of the results. Entries with a potency or affinity are not part of this list.

Genome polyprotein (Dengue virus type 2 (strain 16681-PDK53)), sequence (P29991 whole entry, looked up): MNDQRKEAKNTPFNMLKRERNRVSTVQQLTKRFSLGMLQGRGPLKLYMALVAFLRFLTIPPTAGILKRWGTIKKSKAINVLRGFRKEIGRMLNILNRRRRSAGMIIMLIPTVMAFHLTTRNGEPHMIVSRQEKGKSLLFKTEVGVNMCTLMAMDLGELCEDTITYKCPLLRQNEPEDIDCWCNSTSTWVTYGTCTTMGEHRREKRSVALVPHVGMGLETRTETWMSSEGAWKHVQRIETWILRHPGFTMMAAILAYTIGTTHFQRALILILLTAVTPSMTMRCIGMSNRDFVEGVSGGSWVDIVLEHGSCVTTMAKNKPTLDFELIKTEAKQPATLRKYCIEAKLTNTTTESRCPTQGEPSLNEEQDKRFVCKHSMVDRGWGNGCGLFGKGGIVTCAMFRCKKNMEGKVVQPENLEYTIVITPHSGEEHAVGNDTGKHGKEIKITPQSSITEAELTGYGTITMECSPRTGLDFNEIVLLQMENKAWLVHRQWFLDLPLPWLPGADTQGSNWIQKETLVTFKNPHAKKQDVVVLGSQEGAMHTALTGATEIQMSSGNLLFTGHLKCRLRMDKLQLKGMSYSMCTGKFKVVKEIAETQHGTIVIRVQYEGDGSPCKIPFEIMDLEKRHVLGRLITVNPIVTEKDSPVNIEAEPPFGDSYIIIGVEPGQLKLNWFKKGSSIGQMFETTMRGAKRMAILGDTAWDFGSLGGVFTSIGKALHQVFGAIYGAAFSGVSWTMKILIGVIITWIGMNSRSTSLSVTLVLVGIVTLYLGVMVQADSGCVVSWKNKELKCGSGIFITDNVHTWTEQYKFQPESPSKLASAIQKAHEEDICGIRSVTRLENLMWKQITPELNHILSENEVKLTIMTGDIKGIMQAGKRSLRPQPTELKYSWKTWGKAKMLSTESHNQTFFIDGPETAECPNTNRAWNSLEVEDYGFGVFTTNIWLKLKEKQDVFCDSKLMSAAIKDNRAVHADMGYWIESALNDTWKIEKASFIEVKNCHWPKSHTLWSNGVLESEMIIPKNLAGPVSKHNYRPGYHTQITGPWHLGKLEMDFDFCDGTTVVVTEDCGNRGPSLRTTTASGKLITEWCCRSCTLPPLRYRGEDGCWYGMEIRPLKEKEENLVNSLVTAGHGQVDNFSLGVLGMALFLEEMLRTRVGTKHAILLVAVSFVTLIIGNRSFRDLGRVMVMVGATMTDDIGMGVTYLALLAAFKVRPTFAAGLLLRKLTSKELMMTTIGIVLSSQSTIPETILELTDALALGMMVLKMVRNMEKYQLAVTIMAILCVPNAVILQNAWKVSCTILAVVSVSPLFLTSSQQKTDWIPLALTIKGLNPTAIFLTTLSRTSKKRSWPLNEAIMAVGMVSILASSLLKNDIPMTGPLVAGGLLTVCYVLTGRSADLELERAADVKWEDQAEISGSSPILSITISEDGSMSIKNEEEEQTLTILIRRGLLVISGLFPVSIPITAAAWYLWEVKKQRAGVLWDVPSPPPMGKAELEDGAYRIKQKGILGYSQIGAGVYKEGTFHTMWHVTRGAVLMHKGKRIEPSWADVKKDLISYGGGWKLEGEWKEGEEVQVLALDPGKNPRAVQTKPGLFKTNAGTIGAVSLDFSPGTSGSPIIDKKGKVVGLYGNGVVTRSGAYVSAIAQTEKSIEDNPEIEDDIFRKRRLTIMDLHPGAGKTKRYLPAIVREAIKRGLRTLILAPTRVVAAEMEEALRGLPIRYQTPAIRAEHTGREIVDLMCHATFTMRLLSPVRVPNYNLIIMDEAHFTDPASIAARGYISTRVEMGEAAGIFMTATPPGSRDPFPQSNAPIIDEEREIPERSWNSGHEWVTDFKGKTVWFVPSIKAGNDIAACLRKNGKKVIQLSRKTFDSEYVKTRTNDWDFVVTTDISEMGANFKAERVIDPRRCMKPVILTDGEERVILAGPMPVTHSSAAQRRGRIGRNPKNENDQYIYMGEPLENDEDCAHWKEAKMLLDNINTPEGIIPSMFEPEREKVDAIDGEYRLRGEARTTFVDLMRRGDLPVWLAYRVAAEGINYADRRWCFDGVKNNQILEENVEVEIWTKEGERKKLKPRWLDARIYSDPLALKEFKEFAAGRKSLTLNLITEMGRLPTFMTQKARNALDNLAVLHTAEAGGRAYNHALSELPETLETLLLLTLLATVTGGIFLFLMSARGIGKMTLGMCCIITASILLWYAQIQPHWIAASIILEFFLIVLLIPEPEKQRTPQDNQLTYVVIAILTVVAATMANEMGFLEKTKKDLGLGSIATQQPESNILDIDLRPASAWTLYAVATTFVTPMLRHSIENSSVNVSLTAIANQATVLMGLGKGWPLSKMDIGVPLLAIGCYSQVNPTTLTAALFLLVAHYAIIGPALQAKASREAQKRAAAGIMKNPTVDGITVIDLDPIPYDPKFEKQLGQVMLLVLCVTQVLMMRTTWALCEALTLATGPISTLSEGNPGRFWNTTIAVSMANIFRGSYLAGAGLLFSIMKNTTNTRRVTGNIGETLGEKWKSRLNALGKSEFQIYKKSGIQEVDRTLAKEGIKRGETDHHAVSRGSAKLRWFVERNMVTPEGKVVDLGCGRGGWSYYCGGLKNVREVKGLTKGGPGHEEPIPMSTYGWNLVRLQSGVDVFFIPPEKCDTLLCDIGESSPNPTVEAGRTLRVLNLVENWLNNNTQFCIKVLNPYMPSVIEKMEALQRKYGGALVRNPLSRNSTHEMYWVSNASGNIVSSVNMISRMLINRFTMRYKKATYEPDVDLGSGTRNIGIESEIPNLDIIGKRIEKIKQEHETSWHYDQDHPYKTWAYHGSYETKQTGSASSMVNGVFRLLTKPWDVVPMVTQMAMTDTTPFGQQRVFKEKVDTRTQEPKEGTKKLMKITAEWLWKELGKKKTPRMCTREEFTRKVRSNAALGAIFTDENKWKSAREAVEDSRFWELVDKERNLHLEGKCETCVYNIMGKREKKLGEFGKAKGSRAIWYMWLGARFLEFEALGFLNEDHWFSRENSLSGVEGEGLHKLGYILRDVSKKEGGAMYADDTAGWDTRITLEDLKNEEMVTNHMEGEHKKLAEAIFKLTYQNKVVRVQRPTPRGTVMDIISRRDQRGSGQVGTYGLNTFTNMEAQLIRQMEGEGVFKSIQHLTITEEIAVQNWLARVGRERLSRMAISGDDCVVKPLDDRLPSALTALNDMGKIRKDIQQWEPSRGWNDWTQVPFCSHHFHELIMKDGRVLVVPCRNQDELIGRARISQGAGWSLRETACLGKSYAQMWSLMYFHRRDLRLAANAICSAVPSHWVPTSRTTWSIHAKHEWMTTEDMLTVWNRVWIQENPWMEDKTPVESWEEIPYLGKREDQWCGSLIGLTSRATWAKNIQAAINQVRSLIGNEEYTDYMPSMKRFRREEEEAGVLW

`COc1ccc(N(CC(=O)NCCc2ccc(Cl)cc2)S(=O)(=O)c2c(C)[nH]c(=O)[nH]c2=O)cc1`: the inhibition is -3.87% (inactive).
On the same count and under the same terms, the result for `C=CC[C@@H](CC(=O)N[C@@H](CO)Cc1ccccc1)C(=O)NC[C@@H](OC(=O)[C@@H](CC=C)Cc1ccc(F)cc1)c1ccccc1` reads -8.18% (inactive); that for `CO/N=C(/C)CCS(=O)(=O)c1ccccc1`, -0.73% (inactive); that for `CC(C(=O)Nc1nncs1)N1C(=O)C2C3C=CC(C3)C2C1=O` (stereo unspecified), -5.41% (inactive).
On the same count and under the same terms, the result for `CCN(CC(=O)NCc1cccs1)C(=O)CCC(=O)c1ccc(C)cc1` reads -8.12% (inactive); that for `NC(=O)C1CCN(C(=O)CN(C2CCCCC2)S(=O)(=O)c2ccc(F)cc2)CC1`, -9.49% (inactive).
On the same count and under the same terms, the result for `CCN(CC)S(=O)(=O)c1ccc2c(c1)N(CC(=O)N1CCC(C(N)=O)CC1)C(=O)CO2` reads -6.21% (inactive); that for `O=S(=O)(c1ccc2ccccc2c1)N1CCN(S(=O)(=O)c2c(F)cccc2F)CC1`, 1.65% (inactive); that for `COc1cc(O)c(NC(C)=O)c2nonc12`, 15% (inactive).
On to `CCOc1cc(Cl)c(NC(C)=O)cc1OCC`, for which the inhibition is -5.19% (inactive).
On to `CC(C)(C)OC(=O)N1CCN(C(=O)c2[nH]cnc2C(=O)Nc2cccc(Cl)c2)CC1`, for which the inhibition is -10.3% (inactive).
Consider `O=CN1CCN(C(=S)NC(=O)c2ccc(Cl)cc2)CC1`, for which the inhibition is -3.86% (inactive).
As for `C=CCN1C(=O)/C(=C\c2cccs2)C(C(=O)OC)=C1C`, the inhibition is -4.71% (inactive).
Same read-out and setting: the result for `COC(=O)C1=C(C)NC(=O)/C1=C\c1cccs1` reads 2.73% (inactive).
On the same count and under the same terms, the figure for `O=C1NN(c2ccc(F)cc2)C(=O)/C1=C/c1cccs1` is 8.53% (inactive); for `CC(C)CN1C(=O)/C(=C/c2cccs2)NC1=S` it is 4.84% (inactive).
On the same count and under the same terms, the figure for `COc1ccc(NS(=O)(=O)c2cccc(C(=O)NCC3(N(C)C)CCCCC3)c2)cc1` is -10.1% (inactive); for `COCCNC(=O)c1ccc2c(=O)n(Cc3ccco3)c(SCC(=O)Nc3ccc(OC)cc3OC)nc2c1` it is -3.55% (inactive).
`COc1ccccc1N1CCN(S(=O)(=O)c2ccc3nc(-c4ccccc4)[nH]c3c2)CC1`: the inhibition is 1.09% (inactive).
On the same count and under the same terms, the figure for `O=C(CSc1nc2c(c(=O)[nH]1)CCC2)Nc1cccc(Cl)c1` is -8.06% (inactive); for `O=C(NN=C1CCCC1)C(=O)Nc1cccc(C(F)(F)F)c1` it is -3.35% (inactive); for `O=c1c2c(nc3cc(-c4cccc(Cl)c4)[nH]n13)CCCC2` it is 1.45% (inactive).
On the same count and under the same terms, the figure for `O=C(O)CSc1c2c(nc3cc(C(=O)Nc4cccc(C(F)(F)F)c4)ccc13)CCC2` is 2.95% (inactive); for `Cc1ccc(S(=O)(=O)/N=C(\Nc2cccc(C)c2)Nc2nc(C)cc(C)n2)cc1` it is -1.83% (inactive); for `N#Cc1c(Nc2ccccc2)sc(C(=O)C2CC2)c1N` it is -8.93% (inactive).
Same read-out and setting: the figure for `CCN(CC)CCNC(C(=O)Nc1ccc([N+](=O)[O-])cc1Br)c1ccccc1` (stereo unspecified) is 3.24% (inactive); for `Cc1cccc(N=Nc2cnc(N)s2)c1` it is 0.79% (inactive); for `COc1cc(C(=O)O)ccc1Cl` it is -1.59% (inactive).
In the case of `CC(Oc1ccc2c(-c3ccccc3)cc(=O)oc2c1)C(=O)NCCCn1ccnc1` (stereo unspecified), the inhibition is 2.17% (inactive).
On to `CCCC(=O)Nc1ccccc1NC(=O)CCC`, for which the inhibition is 0% (inactive).
Still for that read-out and setting: the figure for `CCC(=O)Nc1c(C)cc(C)cc1Cl` is -1.67% (inactive); for `CC(C)NC1=C(Cl)C(=O)c2ccccc2C1=O` it is -0.68% (inactive); for `CCC(=O)NC1=C(Nc2ccc(N)cc2)C(=O)c2ccccc2C1=O` it is 7.83% (inactive).
Same read-out and setting: the figure for `O=C(NCCc1ccccc1)c1nc(CS(=O)(=O)c2ccc(Cl)cc2)no1` is -1.81% (inactive).
The same measure, in the same setting: the result for `CCCCCC1CC(CC(=O)NC(=S)Nc2ccccc2Cl)C(=O)O1` (stereo unspecified) reads -4.68% (inactive); that for `Nc1c(C(=O)O)ccc2c1C(=O)c1ccccc1C2=O`, 24.7% (inactive).
In the case of `CN(C)S(=O)(=O)c1cccc2c1C(=O)c1ccccc1C2=O`, the inhibition was -1.92% (inactive).
The same measure, in the same setting: the result for `CC1(Cc2cn(CCC#N)c3ccccc23)OCCO1` reads 6.35% (inactive); that for `CCOC(=O)c1cc(CC)sc1/N=C/C1C(=O)CC(C)(C)CC1=O`, -17.9% (inactive).
On the same count and under the same terms, the result for `C/[N+]([O-])=C\C1C(=O)CC(C)(C)CC1=O` reads -2.92% (inactive); that for `CC1(C)CC(=O)C(C(=O)Cc2ccccc2[N+](=O)[O-])C(=O)C1`, -1.48% (inactive); that for `CC1(C)CC(=O)C(C(c2cccc([N+](=O)[O-])c2)C2C(=O)CC(C)(C)CC2=O)C(=O)C1`, 0% (inactive).
The same measure, in the same setting: the figure for `Cc1ccc2nc(SCn3nnc4ccccc4c3=O)[nH]c2c1` is -4.53% (inactive).
On to `COc1ccc(OCCCC(=O)ON=C(N)c2ccccc2Cl)cc1`, for which the inhibition is 1.1% (inactive).
As to `CN(CCc1ccccc1)C(=O)c1ccc(NC(=O)Cc2ccc(NC(=O)C3CCCN(C(=O)C4CCC4)C3)cc2)cc1` (stereo unspecified), the inhibition was 0% (inactive). The inhibition under setting [1] came to 0.92%.
Turning to `COC(=O)c1ccc(NC(=O)CSc2nnc(COc3c(C)cccc3C)o2)cc1`, the inhibition was -9.55% (inactive).
Same read-out and setting: the result for `CC1CC(=O)c2cc(-c3ccccc3)oc2C1` (stereo unspecified) reads 5.14% (inactive).
Regarding `CC1CCC(O)(C(C(=O)O)c2ccccc2)CC1` (stereo unspecified), the inhibition was -8.55% (inactive).
On the same count and under the same terms, the result for `COc1cc(NC(=O)CSc2ccc(-c3ccccn3)nn2)cc(OC)c1` reads 0% (inactive); that for `O=C(NNC1CC(=O)N(c2cccc(Cl)c2)C1=O)c1cccs1` (stereo unspecified), 3.87% (inactive); that for `O=C1CSC(=Nc2ccc(O)cc2)N1c1ccc(O)cc1`, -5.52% (inactive).
On the same count and under the same terms, the result for `O=C1CSC(=Nc2ccc(O)cc2)N1` reads -4.89% (inactive).
Consider `CN(C(=O)CC1C(=O)NCCN1Cc1ccccc1C(F)(F)F)C1CCOCC1` (stereo unspecified), for which the inhibition was 0.91% (inactive).
Still for that read-out and setting: the result for `O=C(NCCCN1CCCC1)C1CCN(C(=O)c2cc3sccc3n2Cc2ccc(F)cc2)CC1` reads -2.07% (inactive); that for `CC(/C=C/c1ccco1)=N\NC(=O)COc1ccc(C)c(C)c1`, -10.9% (inactive); that for `CC(=O)Nc1ccc(/C(N=Nc2ccccc2)=N/N=C(N)N)cc1`, 7.72% (inactive).
Same read-out and setting: the result for `O=C(O)c1cccc(N/N=C(\N=Nc2ccccc2)c2ccccc2)c1` reads 12.7% (inactive); that for `CCCCn1c(SCC2CCCO2)nc2cc(S(N)(=O)=O)ccc21` (stereo unspecified), -11.1% (inactive); that for `CC1CCN(S(=O)(=O)c2ccc(C(=O)Nc3nnc(C4CC4)o3)cc2)CC1`, -8.7% (inactive).
In the case of `COc1cc(NC(=O)CN2CC(c3ccccc3)CC2=O)cc(OC)c1` (stereo unspecified), the inhibition was 0.73% (inactive).
On to `CCn1cc(Br)c(C(=O)N2CCN(c3ccccc3)CC2)n1`, for which the inhibition is -5.15% (inactive).
The same measure, in the same setting: the result for `COc1ccc(C(C#N)=C2C=C(Cl)C(=NO)C=C2Cl)cc1` reads 27.6% (inactive); that for `N#CC(=C1C=C(Br)C(=NO)C=C1Cl)c1cccc2ccccc12`, 24.1% (inactive).
Turning to `Cc1cc(C)cc(NC(=O)CS(=O)(=O)c2cccc3nsnc23)c1`, the inhibition was -0.79% (inactive).
On the same count and under the same terms, the figure for `Cc1ccc(NS(=O)(=O)Cc2ccccc2)cc1Cl` is -1.36% (inactive); for `CCC1CCCCN1S(=O)(=O)c1ccc2c(c1)CCN2C(C)=O` (stereo unspecified) it is -10.9% (inactive).
Same read-out and setting: the figure for `CC(=O)c1ccc(-n2c(=O)[nH]c(=O)c3c(N)c(C(=O)c4ccc(Cl)cc4)sc32)cc1` is -6.85% (inactive).
In the case of `CC(C)(C)OC(=O)C[C@@H]1C/C=C\C[C@@H](CC(=O)N(CCO)Cc2ccccc2)C(=O)N2CCC[C@H]2COC1=O`, the inhibition is -2.31% (inactive). Besides, under setting [1], the inhibition was -4.54%.
`CC1=NN(c2ccc(C)cc2C)C(=O)C1C(c1ccccc1O)C1C(=O)N(c2ccc(C)cc2C)N=C1C` (stereo unspecified): the inhibition is 15.6% (inactive).
`CC1=NN(c2ccc(C)cc2C)C(=O)C1C(c1cccc(O)c1)C1C(=O)N(c2ccc(C)cc2C)N=C1C` (stereo unspecified): the inhibition is 26.6% (inactive).
Regarding `CCc1ccc(OCC(O)CNC(C)(C)C)cc1` (stereo unspecified), the inhibition was -2.07% (inactive).
For `Clc1ccc(/C=C/c2nc3ccccc3[nH]2)c(Cl)c1`, the inhibition was 3.38% (inactive). The inhibition under setting [1] is -0.3%.
For the compound `Clc1ccc(C=Cc2ccccn2)c(Cl)c1`, the inhibition is 3.5% (inactive).
Still for that read-out and setting: the figure for `CCOc1ccc(/C=C\c2nc(O)c([N+](=O)[O-])c(=O)[nH]2)cc1OCC` is -0.66% (inactive); for `O=[N+]([O-])c1cccc(/C=C/c2ccncc2)c1` it is 2.32% (inactive).
On the same count and under the same terms, the figure for `O=c1[nH]c(/C=C\c2cccc(Cl)c2)nc(O)c1[N+](=O)[O-]` is 15.9% (inactive); for `CCOc1ccc(/C=C/c2c([N+](=O)[O-])c(=O)n(C)c(=O)n2C)cc1` it is 0.74% (inactive); for `O=[N+]([O-])c1cccc(/C=C/c2nc[nH]c2[N+](=O)[O-])c1` it is -14.1% (inactive).
In the case of `Cn1c(/C=C/c2ccc(Cl)cc2Cl)c([N+](=O)[O-])c(=O)n(C)c1=O`, the inhibition was 2.64% (inactive).
Regarding `O=[N+]([O-])c1cccc(C=NN2CCCCCC2)c1`, the inhibition is -2.33% (inactive).
Regarding `O=c1cc(O)c2sc3nc4c(c(C(F)(F)F)c3c2[nH]1)CCCCC4`, the inhibition is 0.88% (inactive).
Still for that read-out and setting: the figure for `Cc1cc(-c2csc(Nc3ccccn3)n2)ccc1F` is -8.87% (inactive).
Still for that read-out and setting: the result for `O=C(NCCCn1ccnc1)c1cccc(S(=O)(=O)Nc2ccccc2F)c1` reads -2.82% (inactive).
On the same count and under the same terms, the figure for `COc1cccc(N=C2SC(CC(=O)Nc3ccccc3)C(=O)N2Cc2ccccn2)c1` (stereo unspecified) is -4.38% (inactive).
In the case of `COc1ccc(-c2c(-c3cc(OC)cc(OC)c3)n(C)c3ccc(-c4ccc(OC)cc4F)cc23)cc1`, the inhibition is -1.04% (inactive).
Same read-out and setting: the result for `O=C(CSc1nnc(-c2ccccc2)n1-c1ccccc1)N1c2ccccc2Sc2ccccc21` reads -3.27% (inactive); that for `Cc1nc(SCC(=O)N2c3ccccc3Sc3ccccc32)n[nH]1`, -1.38% (inactive).
Still for that read-out and setting: the result for `COCCCNCC(O)COc1cccc2[nH]c(C)cc12` (stereo unspecified) reads 3.64% (inactive); that for `CC1(C)CC(CC(=O)O)(c2ccccc2)CCO1` (stereo unspecified), -6.14% (inactive); that for `C=CCNC(=O)c1ccc(OC)cc1`, -4.57% (inactive).
On the same count and under the same terms, the result for `O=C1NC(=O)C(=Cc2ccccc2)N1` reads -3.98% (inactive).
Consider `O=C(O)/C=C\c1ccccc1Oc1ccc(F)cc1`, for which the inhibition is -0.72% (inactive).
Same read-out and setting: the figure for `Cc1ccc(S(=O)(=O)Oc2ccccc2/C=C2/SC(=O)NC2=O)cc1` is 6.22% (inactive); for `Cc1ccc(S(=O)(=O)Oc2ccccc2/C=N/O)cc1` it is -1.81% (inactive).
Same read-out and setting: the figure for `Cc1ccc(S(=O)(=O)Oc2ccccc2/C=C2\SC(=O)NC2=O)cc1` is 12.8% (inactive); for `Cc1ccc(S(=O)(=O)Oc2ccccc2/C=N/NC(N)=S)cc1` it is -0.7% (inactive).
The same measure, in the same setting: the result for `O=c1cc(Cl)c(-c2ccccc2)n[nH]1` reads -1.61% (inactive).
Take `O/N=C\c1ccccc1Oc1ccc(F)cc1`: the inhibition is -8.72% (inactive).

Usually inhibition stands for the relative decrease from the control value, in per cent.
